The structures appear in SMILES notation. About 2,300 (0.64%) of roughly 360,000 compounds were called active. The sample holds actives, similar compounds and a random draw of the others, so the mix is not that of the screen. A number with no mark means an inactive call.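 How the source made its calls: active means compounds giving at least 50% protection of heart cells from peroxide-induced death in the single-dose screen, raw or plate-pattern-corrected value; inactive means the rest.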

This test can be described thus: H9c2 cardiomyocyte survival under peroxide injury – uHTS, H9c2 cells, ATPLite luminescence, primary screen (AID 588492).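 Further: 0% = DMSO wells with peroxide and 100% = DMSO wells without peroxide.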 The note with it: H9c2 cardiomyocytes, 2 h, at 20 µM, stronger effect = higher value.
Consider `CCc1nc2ccc(C(=O)N(C)Cc3ccco3)cn2c1N(C)C(=O)Cc1ccccc1`, for which the protection from H2O2 cell death is -2.1%.
Consider `CCOC(=O)C1CCN(S(=O)(=O)c2ccc3c(c2)N(C)C(=O)CC(=O)N3C)CC1`, for which the protection from H2O2 cell death is -1.6%.
The result for `Cc1ccc(CNS(=O)(=O)c2ccc3c(c2)N(C)CCO3)cc1` reads -9.1%; that for `COC(=O)C1=C(C)NC2=C(C(=O)c3ccccc32)C1c1ccc(-c2ccc(C(=O)O)cc2)o1` (configuration not stated), 60.9% (active); that for `CC(C)[C@@H]1COC(c2cccc(C3=N[C@H](C(C)C)CO3)c2)=N1`, -14.6%.
Regarding `Cc1ccc(C)c(NC(=O)COC(=O)c2nn(C)c(=O)c3ccccc23)c1`, the protection from H2O2 cell death was 7%.
Under `CC(Oc1ccc(Cl)cc1)C(=O)OCC(=O)Nc1ncc(Cl)cc1Cl` (configuration not stated) stands 7.1%; under `CCCn1c(N)c(C(=O)CSc2nnc(-c3cccnc3)n2-c2ccc(C)cc2C)c(=O)[nH]c1=O`, 22.9%; under `C[C@@H]1C(c2ccc(F)cc2)=NN(c2ccc(Br)cc2)[C@H]1C(=O)N1CCOC1=O`, -1.3%.
As to `CC(C)(C)OC(=O)N1CCN(C(=O)c2[nH]c(C(F)(F)F)nc2-c2ccccc2)CC1`, the protection from H2O2 cell death is -1.1%.
As for `N#Cc1ncc(C(F)(F)F)cc1Oc1cccnc1`, the protection from H2O2 cell death was -0.3%.
The result for `COc1ccc(-c2nc3n(c2Br)CCC3)cc1` reads -13.5%; that for `COc1ccc(CCn2c(=N)c(C(=O)NCC3CCCO3)cc3c(=O)n4cccc(C)c4nc32)cc1OC` (configuration not stated), 59.6% (active); that for `COc1ccc(NC(=O)c2cc3nc(-c4ccccc4)cc(C)n3n2)cc1OC`, 36.7%.
Regarding `CCCc1nc2ccccc2c(C(=O)OCc2nnc(-c3cc(OC)c(OC)c(OC)c3)o2)c1CC`, the protection from H2O2 cell death was 64.8% (active).
Consider `Cc1nnc(C)c2c(C)n(N)c(C)c12`, for which the protection from H2O2 cell death is 15.4%.
Turning to `Cc1cc(-n2nc(C)cc2C)n2ncc(-c3ccccc3)c2n1`, the protection from H2O2 cell death was 14.3%.
Under `C=CCn1c(Cn2nnc3ccccc32)nnc1SCC(=O)N/N=C/c1cc(Br)cc(OC)c1O` stands 9.5%; under `O=C(Cn1[nH]c(=O)c2ccccc2c1=O)Nc1cccc(-c2nnc3n2CCCCC3)c1`, 23.4%; under `Cc1c(CC(=O)N2CCN(C(=O)C3COc4ccccc4O3)CC2)c(=O)oc2c(O)c(O)ccc12` (configuration not stated), 61.9% (active).
The result for `C[C@@H]1Cn2cnc(C(=O)Nc3ccc(CNC(=O)OC(C)(C)C)cc3)c2C(=O)N1` reads -12.9%; that for `CC(C(=O)Nc1ccc(S(=O)(=O)N2CCCC2)cc1)N(C)Cc1ccc(F)cc1` (configuration not stated), 0.3%.
As to `CN(Cc1c(F)cccc1Cl)C(=O)COC(=O)Cn1cnc2ccccc2c1=O`, the protection from H2O2 cell death was -4%.
Turning to `COc1ccc(N2C(=O)CNC2=S)cc1`, the protection from H2O2 cell death is 5.9%.
As for `COc1ccc2[nH]c(=O)c(CN(Cc3cccnc3)S(=O)(=O)c3ccccc3F)cc2c1`, the protection from H2O2 cell death was 60.7% (active).
For the molecule `CC(=O)c1cccc(-c2cnc3c(NC=O)cc(-c4ccc(N5CCN(C)CC5)cc4)cn23)c1`, the protection from H2O2 cell death was 0.9%.
In the case of `O=C(Nc1cccc(-c2nc3ccccc3[nH]2)c1)c1ccc(C(=O)Nc2cccc(-c3nc4ccccc4[nH]3)c2)cc1`, the protection from H2O2 cell death was 49.1% (active).
The result for `Cc1nc(NC(=O)c2ccc3c(c2)OCCO3)ccc1Br` reads -4.4%.
Consider `Cc1cc(=O)oc2c(C)c(OCC(=O)NCCc3ccc(S(N)(=O)=O)cc3)ccc12`, for which the protection from H2O2 cell death is -0.5%.
Under `CCc1nc(Nc2ccc3nccnc3c2)c2oc3ccccc3c2n1` stands 53.3% (active); under `OC(c1cc(Cl)cc(Cl)c1)c1ncc(-c2ccccc2C(F)(F)F)[nH]1` (configuration not stated), -8.9%; under `COc1ccc2c(c1)c(=Cc1ccc(N(C)C)cc1)c1cc(-c3ccccc3)[n+](C)n12`, -20%.
The result for `CC(C)=CCc1ccc(O)c(=O)cc1C(C)C` reads 54.2% (active); that for `Cc1nn(Cc2ccccc2Cl)c(C)c1NC(=O)Cn1nc([N+](=O)[O-])c(Cl)c1C`, 15.4%.
Under `CCc1ccc(-c2nc(SCC(=O)NC3CCCC3)n[nH]2)cc1` stands -11.6%.
With `COc1ccc(-c2[nH]ncc2CN(C)Cc2cccnc2)c(F)c1`, the protection from H2O2 cell death is -2.7%.
The result for `C#Cc1cc(N2CCN(C(=O)c3ccoc3)CC2)n2nc(-c3cccc(Cl)c3)cc2n1` reads 84.5% (active); that for `O=C(Nc1nnc([C@H]2C[C@H](O)[C@@H](CO)O2)s1)c1cccc(Cl)c1`, 3%.
On to `COc1cc(C(C)=O)ccc1OC(C)C(=O)Nc1ccc(S(=O)(=O)N2CCCC2)cc1` (configuration not stated), for which the protection from H2O2 cell death is 4.6%.
`COc1ccc(S(=O)(=O)N(CC(=O)N/N=C/c2ccc(C(=O)O)cc2)Cc2ccccc2)cc1OC`: the protection from H2O2 cell death is -0.7%.
Under `NC(=O)CSC1=Nc2ccccc2C2=NC(CCC(=O)NCc3ccc(F)cc3)C(=O)N12` (configuration not stated) stands 2.5%; under `O=C(CN1C(=O)C2C3C=CC(C3)C2C1=O)Nc1nc(-c2ccccn2)cs1` (configuration not stated), 51.3% (active).
The result for `CCc1ccc(OCC(=O)NCC(c2ccc(Cl)cc2)N2CCCCC2)cc1` (configuration not stated) reads 2.7%; that for `O=C(N/N=C/c1cc(Cl)cc([N+](=O)[O-])c1O)C(O)(c1ccccc1)c1ccccc1`, 56.6% (active); that for `COc1ccc(CCNC(=O)CCn2c(=O)c3ccccc3n(CC(=O)NCC3CCCO3)c2=O)cc1OC` (configuration not stated), 7.8%.
The result for `Cc1nc2c(OCc3ccc(Cl)cc3)cccn2c1N(C)Cc1cccs1` reads -9.7%; that for `CCCCCN(C(=O)NC(=O)Nc1ccccc1C)S(C)(=O)=O`, -4.1%.
On to `CC12CCC(=O)N1C(C(=O)Nc1ccc(F)c(F)c1F)CS2` (configuration not stated), for which the protection from H2O2 cell death was 0.6%.
Consider `Cc1nc(N2CCOCC2)c2c(C)c(C(=O)Nc3ccc(C(F)(F)F)cc3)sc2n1`, for which the protection from H2O2 cell death was -3.8%.
`NC(=O)Cn1c(=O)oc2ccccc21`: the protection from H2O2 cell death was 6.1%.
The result for `COc1cccc(CNc2nc3cc(-c4csc5ccccc45)sc3c(=O)n2C)c1` reads -3.9%; that for `CN(Cc1ccccc1F)c1cc2c(c3c1ccn3C)C1CCC2O1` (configuration not stated), -4.4%.
Under `COc1cc(NC(=O)COC(=O)c2ccc([N+](=O)[O-])s2)cc(OC)c1OC` stands 41.6%; under `Oc1c(C(c2ccccn2)N2CCOCC2)ccc2cccnc12` (configuration not stated), 64.9% (active).
The result for `CCN(CC)Cc1nc2sc(C)c(C)c2c(=O)[nH]1` reads 12.4%.
`O=C(CCc1ccc(O)cc1)NN=Cc1cc(Br)ccc1O`: the protection from H2O2 cell death is 41.5%.
Under `N#Cc1ccccc1NC(=O)c1cccc(COc2ccc(Cl)cc2Cl)c1` stands -3.6%.

The values are drawn from PubChem BioAssay AID588492 (Sanford-Burnham Center for Chemical Genomics, 2011).
